This is a sample that favours compounds with a hit; in the whole collection about 18% have one here.
VDR inhibitor: blocks the human vitamin D receptor; 0.93% of 400,000 active; Potency, µM, for the others: max response, negative = inhibition, hits mostly inhibitors; AID 504847; P11473; VDR-SRC2-3 peptide fluorescence polarization, 2 h
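Inhibition of the VDR/SRC2-3 peptide interaction is quantified by fluorescence polarization. Compounds (23 nl, pintool) incubate with the reagents for 2 hours at ambient room temperature.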
DT40 TDP1 CPT: DT40-hTDP1 cell growth loss with CPT; AID 686979; chicken DT40 Tdp1-/-;hTDP1 cells + 20 nM CPT, ATP luminescence, 48 h; 12% of 420,000 active; Potency, µM (series often up to 46.2 µM), for the others: at the top dose activity change, negative = growth inhibition, actives largely listed as inhibitors; also: nearly all actives have a fitted effect of over 55% in size
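Chicken DT40 Tdp1-/- cells stably complemented with human TDP1 were seeded at 400 cells/well in medium containing 20 nM camptothecin, exposed to pin-transferred compounds, and grown at 37 °C for at least 48 hr. Viability was read as ATP luminescence.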
TDP1 cell noCPT: qHTS for Inhibitors of human tyrosyl-DNA phosphodiesterase 1 (TDP1): qHTS in cells in absence of CPT; DT40 Tdp1-/- hTDP1 cells, no CPT, ATP luminescence, 48 h; Potency, µM (titrated, usually from 46.2 µM), inactives show at the highest dose activity change, negative = growth inhibition, hits mostly inhibitors; 15% of 420,000 active; also: nearly all actives have a fitted effect of over 55% in size
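Luminescent ATP content (CellTiter-Glo) served as the growth readout. Knockout chicken DT40 cells expressing human TDP1 were exposed to compounds without camptothecin for a minimum 48 hr at 37 °C.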
TDP1 inh: inhibitors of human tyrosyl-DNA phosphodiesterase TDP1 | Q9NUW8 | recombinant TDP1, AlphaScreen DNA substrate cleavage | Potency, µM (top dose mostly 130 µM), without a hit: top-dose activity change, negative = inhibition, usual class: inhibitors | 0.28% of 350,000 active | AID 485290; also: nearly all actives have a fitted effect of over 40% in size
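Tdp1 1 nM final; 15 min RT w/ cpd; substrate 15 nM, 5 min; beads 10 ug/ml, 10 min; AlphaScreen read. Neg ctrl: no enzyme.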
PLK1 PBD inh: blocks phosphopeptide binding to human PLK1 polo-box domain; P53350; Potency, µM, for the others: max response, negative = inhibition, usual class: inhibitors; 2.8% of 360,000 active; Plk1 PBD binding of FITC phosphopeptide, fluorescence polarization; also: series mostly up to about 57 µM; nearly all actives have a fitted effect of over 65% in size
GCN5L2 inh: GCN5L2 (KAT2A) acetyltransferase inhibition. AID 504327. GCN5L2 HAT assay, ThioGlo1 CoA-SH fluorescence. Potency, µM (series often up to 58.9 µM), inactives show at the highest dose activity change, negative = inhibition, most hits filed as inhibitors. 0.21% of 390,000 active. Q92830
Target sequence (Q92830 whole entry, looked up): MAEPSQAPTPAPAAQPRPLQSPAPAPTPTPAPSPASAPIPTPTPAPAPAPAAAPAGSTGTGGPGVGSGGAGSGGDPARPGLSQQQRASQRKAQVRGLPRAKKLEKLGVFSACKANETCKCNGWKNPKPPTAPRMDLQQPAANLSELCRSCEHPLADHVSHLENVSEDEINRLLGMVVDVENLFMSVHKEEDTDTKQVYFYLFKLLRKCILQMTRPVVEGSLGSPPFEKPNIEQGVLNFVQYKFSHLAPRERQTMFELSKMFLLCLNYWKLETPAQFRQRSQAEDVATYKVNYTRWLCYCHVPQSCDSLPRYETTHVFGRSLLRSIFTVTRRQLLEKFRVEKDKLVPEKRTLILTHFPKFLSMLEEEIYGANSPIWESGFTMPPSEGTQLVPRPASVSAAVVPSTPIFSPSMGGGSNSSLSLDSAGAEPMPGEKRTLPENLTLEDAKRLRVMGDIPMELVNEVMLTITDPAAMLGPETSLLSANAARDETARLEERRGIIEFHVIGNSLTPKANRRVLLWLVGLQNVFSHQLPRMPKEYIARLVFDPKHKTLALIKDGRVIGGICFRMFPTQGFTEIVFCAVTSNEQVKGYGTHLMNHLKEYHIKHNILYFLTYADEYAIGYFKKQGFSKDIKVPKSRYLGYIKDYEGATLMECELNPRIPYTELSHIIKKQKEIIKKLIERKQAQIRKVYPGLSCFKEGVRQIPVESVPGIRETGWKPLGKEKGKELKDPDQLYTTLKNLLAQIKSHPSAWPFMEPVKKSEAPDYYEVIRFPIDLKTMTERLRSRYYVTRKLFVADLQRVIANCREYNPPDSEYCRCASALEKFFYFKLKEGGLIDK
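ThioGlo1-coupled HAT assay: 20nM GCN5L2, 70uM acetyl-CoA, 75uM H3(1-25) peptide, pH 7.5. Fluorescence read at 340/540nm at start and after 20 min at room temperature.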
Active calls of the source: *; ? = inconclusive; · = not tested or not shown; ! = not active in a repeat; [ ] = dose if it differs, or a comment. Calls follow the shape of the dose curve; as a rule, active = well fitted curve in the direction sought with a large enough effect; inconclusive = small, poorly fitted or top-dose-only effect, or another doubt; inactive = no such curve, though single readings can be large; an effect the other way counts as inactive or inconclusive. % is scaled to controls: 0 for no effect and ±100 for the full control effect; potency is read from the fitted curve at half-maximal effect.

SMILES	VDR inhibitor	DT40 TDP1 CPT	TDP1 cell noCPT	TDP1 inh	PLK1 PBD inh	GCN5L2 inh
C=CCSc1nnc(-c2ccncc2)n1-c1ccc(OCC)cc1	-19%	-9%	-14%	3%	-7%	-19%
O=C(CN1CCN(c2ccc(F)cc2)CC1)Nc1nccs1	-6%	-1%	-22%	·	24µM*	-5%
C[C@H](c1ccccc1)N1C[C@H](COCc2ccccc2)Oc2cc(N3CC[C@@H](N(C)C)C3)ccc2S1(=O)=O	·	10%	-19%	·	6%	·
O=C(NCC(c1cccnc1)N1CCc2ccccc2C1)C(=O)Nc1cccc(Cl)c1 (centres undefined)	7%	21µM*	18µM*	-1%	·	1%
COc1ccccc1-c1nc(C#N)c(N2CCN(c3cccc(Cl)c3)CC2)o1	-5%	?	?	6%	1%	3%
CCOC(=O)C[C@@H]1OC[C@H](CO)N1S(=O)(=O)c1ccc(C)cc1	·	10%	11%	·	-6%	·
NC(N)=Nc1nc2cc([N+](=O)[O-])ccc2o1	-16%	10µM*	10µM*	5%	7%	1%
Cc1cccc(Oc2nc3ccccn3c(=O)c2/C=C(\C#N)c2nc3ccccc3s2)c1C	?	21µM*	4.6µM*	-6%	·	-4%
C[C@]12c3[nH]c4ccc(Cl)cc4c3CCN1C(=O)[C@@H](CC(=O)NCc1ccco1)C[C@@H]2C(=O)N1CCCCC1	-18%	6.5µM*	5.8µM*	3%[56.1 µM]	0%	-13%
OCC1OC(n2cnc3ncccc32)C(O)C1O (centres undefined)	·	7.3µM*	6.5µM*	·	-3%	·
CCN(CC)CCC(C)OC(=O)c1ccc(O)cc1O (centres undefined)	-22%	-1%	2%	1%	2%	-5%
COc1cc(C(O)c2nc(-c3ccc(F)cc3OC)cs2)ccc1F (centres undefined)	·	?	?	·	-8%	·
O=C(/C=C\N1CCOCC1)c1ccc(Br)cc1	-24%	8%	4%	·	6%	-16%
CCOC(=O)N1CCN(S(=O)(=O)c2ccc(OC)c(Cl)c2Cl)CC1	12%	?	13µM*	5%	-6%	0%
C/C(=N/NC(=O)c1ccc(C)s1)c1cccc(NC(=O)COc2ccc(Cl)cc2Cl)c1	8%	?	?	1%	-7%	-7%
COC(=O)C1=C[C@@H](C(=O)OC)C2C3=C(C(=O)[C@]2(C)NC(=O)c2ccccc2)[C@H](C)[C@@H]2C(=O)N(C)C(=O)[C@@H]2[C@@H]3C1 (some centres undefined)	-6%	·	·	4%	·	·
COc1ccc(CNc2ccc(S(N)(=O)=O)cc2)c(OC)c1OC	5%	-24%	-8%	10%	-9%	-3%
CCOc1ccc(NC(=O)CN(C)C(=O)c2sccc2-c2ccccc2)cc1OCC	-12%	?	?	2%	-10%	2%
COc1ccc([C@]23Cc4ccccc4C(O2)c2c(cc(-c4ccccc4)oc2=O)O3)cc1	·	·	·	·	·	-23%[12.7 µM]
COc1cccc(-c2nn(-c3ccccc3)cc2CN(C)Cc2ccno2)c1	-2%	21µM*	21µM*	·	4%	-10%
CC(C)(C)N(Cc1ccccc1)C(=O)CSc1nnc(CNc2ccc(F)cc2)o1	13%	11µM*	?	3%	-3%	·
COc1ccc(CC(=O)Nc2c(C(=O)Nc3ccccc3F)oc3ccccc23)cc1	-8%	0%	-24%	-4%	·	-2%
CCN(CC)S(=O)(=O)c1cc(C(=O)Nc2ccccc2[N+](=O)[O-])ccc1Cl	-12%	?	16µM*	9%	3%	-2%
Cc1cc(S(=O)(=O)Nc2ncnc3sccc23)ccc1F	·	-6%	-12%	·	-20%	·
COc1cccc(Oc2nc(-c3ccncc3)nc3ccccc23)c1	-9%	15µM*	?	-3%	-21%	-3%
SMILES	VDR inhibitor	DT40 TDP1 CPT	TDP1 cell noCPT	TDP1 inh	PLK1 PBD inh	GCN5L2 inh
Cc1ccccc1Cc1c(C)nc2nc(SCC(=O)NC(C)c3ccccc3)nn2c1C (centres undefined)	1%	16µM*	?	3%	·	-4%
Cc1ccccc1Cn1c2ccccc2c2cnn(CC(=O)NCc3ccccn3)c(=O)c21	2%	?	?	1%	-5%	-8%
CCOc1ccc(S(=O)(=O)Nc2cccc(C(=O)N3CCN(c4ccccc4O)CC3)c2)cc1	12%	?	?	4%	3%	-16%
O=C(N/N=C/c1ccc(Br)s1)c1cccc([N+](=O)[O-])c1	3%	?	?	·	-4%	0%
O=C(Nc1ccc([N+](=O)[O-])cc1)N1CCCCC1	-11%	-24%	-25%	-1%	-4%	-5%
COc1cccc(NC(=O)Cn2c(=O)n(Cc3ccccc3)c(=O)c3c2c2cc(C)ccc2n3C)c1	5%	?	3.7µM*	3%	·	3%
O=C(Nc1cccc(F)c1)N1CCc2nc(NCc3cccc(Oc4ccccc4)c3)ncc2C1	·	?	15µM*	·	3%	·
COc1ccc(OC)c(S(=O)(=O)N2CCC(C(=O)Nc3cccc(C(F)(F)F)c3)CC2)c1	3%	18µM*	15µM*	3%	-1%	-17%
COC(=O)C1C(=O)N(S(=O)(=O)c2ccc([N+](=O)[O-])cc2)c2ccccc21 (centres undefined)	·	10%	5%	·	-16%	·
COc1ccc([C@@H]2CC=C(C(=O)O)[C@H](c3ccc(C)cc3)N2S(=O)(=O)c2ccc(C)cc2)cc1OC	12%	7%	-1%	2%	-9%	-2%
COc1cc(OC)cc(N(C(=O)c2ccco2)C(C(=O)NC2CCCC2)c2ccc(N3CCOCC3)cc2)c1 (centres undefined)	-6%	2%	-8%	10%	-3%	-5%
COc1ccc(C(=O)N2CCN(S(=O)(=O)c3ccc(Br)cc3)CC2)cc1	2%	18µM*	?	1%	4%	-3%
Cn1nnnc1SCCCNCc1cc(Br)ccc1OCc1ccccc1F	14%	16µM*	16µM*	5%	·	-7%
O=C(CS(=O)(=O)c1ccccc1)Nc1ccccc1Br	0%	?	-7%	·	0%	·
Cc1cc(C)c2cc(C(=O)Nc3ccccc3)[nH]c2c1	-8%	-26%	-29%	3%	0%	?
CCc1nc2ccc(C)cc2c(C(=O)NC2CCCCC2C)c1C (centres undefined)	-3%	-13%	-1%	-2%	0%	-8%
CCN1C(=O)[C@H]2[C@@H](c3ccc(-c4ccc(OC)cc4)cc3)N[C@@](CC(C)C)(C(=O)OC)[C@H]2C1=O	-5%	?	23µM*	-4%	-4%	-17%

High-throughput results from PubChem BioAssay.
